Laboratory results published in the supplement of paper PMC11732987, “Enantioselective OTUD7B fragment discovery through chemoproteomics screening and high-throughput optimisation” (Communications Chemistry, 2025).

Assays:
Experiment in all cases: log2 ratio of Biotin-Ahx-Ub-VS probe labelling (fragment/DMSO); higher = less target engagement (more negative = stronger competition), active = hit call of the paper (q ≤ 0.05, log2 ratio ≤ -1)
Details in all cases: compound concentration: 200 uM; treatment time: 3 h
USP42 = molecular target: T1, USP42 (UniProt Q9H9J4)
T1 sequence (whole entry): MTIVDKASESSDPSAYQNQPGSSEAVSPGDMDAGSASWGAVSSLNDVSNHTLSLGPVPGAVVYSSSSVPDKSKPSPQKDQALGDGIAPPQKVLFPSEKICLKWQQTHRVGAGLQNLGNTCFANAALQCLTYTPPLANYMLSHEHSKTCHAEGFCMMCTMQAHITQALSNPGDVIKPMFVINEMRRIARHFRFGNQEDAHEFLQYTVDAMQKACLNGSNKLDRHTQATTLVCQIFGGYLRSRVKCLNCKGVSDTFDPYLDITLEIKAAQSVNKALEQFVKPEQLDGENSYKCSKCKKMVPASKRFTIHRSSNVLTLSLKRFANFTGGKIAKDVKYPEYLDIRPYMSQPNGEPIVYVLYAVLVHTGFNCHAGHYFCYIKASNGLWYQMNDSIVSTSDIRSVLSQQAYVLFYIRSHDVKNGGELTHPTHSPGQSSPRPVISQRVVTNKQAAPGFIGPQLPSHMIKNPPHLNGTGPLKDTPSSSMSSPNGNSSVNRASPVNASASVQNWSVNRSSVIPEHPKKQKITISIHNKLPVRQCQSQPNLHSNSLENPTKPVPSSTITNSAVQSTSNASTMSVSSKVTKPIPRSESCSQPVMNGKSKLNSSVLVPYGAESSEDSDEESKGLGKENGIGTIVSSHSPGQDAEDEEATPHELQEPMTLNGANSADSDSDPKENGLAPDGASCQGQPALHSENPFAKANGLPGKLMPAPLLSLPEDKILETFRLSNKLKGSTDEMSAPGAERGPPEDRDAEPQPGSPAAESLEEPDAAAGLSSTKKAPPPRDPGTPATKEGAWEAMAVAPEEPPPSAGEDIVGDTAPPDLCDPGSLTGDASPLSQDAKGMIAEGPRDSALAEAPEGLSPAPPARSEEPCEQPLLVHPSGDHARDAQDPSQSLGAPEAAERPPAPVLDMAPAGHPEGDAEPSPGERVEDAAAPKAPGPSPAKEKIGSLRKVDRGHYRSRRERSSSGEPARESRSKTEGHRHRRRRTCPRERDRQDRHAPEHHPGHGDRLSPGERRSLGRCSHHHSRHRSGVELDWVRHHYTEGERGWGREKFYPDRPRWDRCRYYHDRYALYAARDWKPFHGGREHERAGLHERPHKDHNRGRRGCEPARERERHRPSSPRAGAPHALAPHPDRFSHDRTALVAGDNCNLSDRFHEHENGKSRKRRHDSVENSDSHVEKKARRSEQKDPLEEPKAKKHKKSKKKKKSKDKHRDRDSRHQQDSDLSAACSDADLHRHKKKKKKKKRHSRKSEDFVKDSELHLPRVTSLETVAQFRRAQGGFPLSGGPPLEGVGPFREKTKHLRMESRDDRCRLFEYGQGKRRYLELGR
How it was run: (§1)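 HEK293T lysate in Tris/CHAPS/IGEPAL buffer with protease inhibitors (495 µg per sample) was given fragment at 200 µM or vehicle for 3 h, in triplicate. It then received Biotin-Ahx-Ub-VS at 0.5 µM final for 1 h. Labelled DUBs were NeutrAvidin-enriched, digested with LysC and trypsin, and run by diaPASEF LC-MS/MS. Values are average log2 fragment/vehicle ratios by unpaired t-test on global-median-normalised Spectronaut quantities of proteins with ≥2 unique peptides.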

USP46 = USP46 (UniProt P62068)
Chain of USP46 (P62068 whole entry): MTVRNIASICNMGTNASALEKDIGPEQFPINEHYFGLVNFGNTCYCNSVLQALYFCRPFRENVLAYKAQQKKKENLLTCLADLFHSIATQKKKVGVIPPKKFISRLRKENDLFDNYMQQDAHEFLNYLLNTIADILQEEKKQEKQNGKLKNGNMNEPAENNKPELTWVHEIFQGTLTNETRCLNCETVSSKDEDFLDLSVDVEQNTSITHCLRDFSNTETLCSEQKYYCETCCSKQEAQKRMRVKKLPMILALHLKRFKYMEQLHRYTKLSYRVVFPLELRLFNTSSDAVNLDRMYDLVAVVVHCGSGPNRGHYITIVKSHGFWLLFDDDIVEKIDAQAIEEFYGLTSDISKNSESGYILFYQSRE
How it was run: as §1

USP47 = molecular target: T2, USP47 (UniProt Q96K76)
T2 sequence (whole entry): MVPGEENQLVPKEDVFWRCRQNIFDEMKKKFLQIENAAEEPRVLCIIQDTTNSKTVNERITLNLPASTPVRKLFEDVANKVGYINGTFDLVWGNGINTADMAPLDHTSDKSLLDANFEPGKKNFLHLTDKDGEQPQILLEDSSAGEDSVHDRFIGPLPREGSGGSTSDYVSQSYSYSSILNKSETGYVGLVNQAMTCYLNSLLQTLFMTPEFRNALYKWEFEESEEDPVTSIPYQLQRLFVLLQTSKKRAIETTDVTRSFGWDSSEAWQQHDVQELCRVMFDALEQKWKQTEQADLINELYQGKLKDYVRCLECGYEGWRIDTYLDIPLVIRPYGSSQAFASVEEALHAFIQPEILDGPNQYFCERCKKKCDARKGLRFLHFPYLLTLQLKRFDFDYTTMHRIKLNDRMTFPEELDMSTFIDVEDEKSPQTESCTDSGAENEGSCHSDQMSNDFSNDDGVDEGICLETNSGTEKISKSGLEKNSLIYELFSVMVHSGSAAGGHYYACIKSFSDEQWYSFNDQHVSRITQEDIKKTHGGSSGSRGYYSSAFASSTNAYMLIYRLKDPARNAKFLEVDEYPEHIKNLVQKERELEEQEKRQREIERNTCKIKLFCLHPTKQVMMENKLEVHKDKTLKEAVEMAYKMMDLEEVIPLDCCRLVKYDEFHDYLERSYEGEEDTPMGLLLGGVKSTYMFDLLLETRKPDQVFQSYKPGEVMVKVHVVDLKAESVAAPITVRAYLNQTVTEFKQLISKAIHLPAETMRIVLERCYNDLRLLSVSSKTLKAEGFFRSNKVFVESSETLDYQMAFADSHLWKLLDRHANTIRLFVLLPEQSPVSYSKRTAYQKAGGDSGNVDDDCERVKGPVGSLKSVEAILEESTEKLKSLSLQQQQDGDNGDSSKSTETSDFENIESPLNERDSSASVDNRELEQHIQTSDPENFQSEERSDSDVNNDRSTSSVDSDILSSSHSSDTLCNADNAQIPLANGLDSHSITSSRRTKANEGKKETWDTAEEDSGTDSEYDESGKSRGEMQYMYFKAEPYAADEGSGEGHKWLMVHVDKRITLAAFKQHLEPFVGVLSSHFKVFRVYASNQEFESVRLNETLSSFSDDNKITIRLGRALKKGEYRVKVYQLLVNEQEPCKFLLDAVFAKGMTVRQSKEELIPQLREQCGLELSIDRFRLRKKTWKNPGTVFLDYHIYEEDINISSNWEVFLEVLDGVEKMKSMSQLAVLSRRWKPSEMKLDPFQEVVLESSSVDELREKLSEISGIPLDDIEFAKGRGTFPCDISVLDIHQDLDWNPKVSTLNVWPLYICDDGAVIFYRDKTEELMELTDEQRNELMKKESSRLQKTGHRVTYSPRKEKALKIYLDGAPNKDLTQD
How it was run: as §1

USP48 = molecular target: T3, USP48 (UniProt Q86UV5)
T3 sequence (whole entry): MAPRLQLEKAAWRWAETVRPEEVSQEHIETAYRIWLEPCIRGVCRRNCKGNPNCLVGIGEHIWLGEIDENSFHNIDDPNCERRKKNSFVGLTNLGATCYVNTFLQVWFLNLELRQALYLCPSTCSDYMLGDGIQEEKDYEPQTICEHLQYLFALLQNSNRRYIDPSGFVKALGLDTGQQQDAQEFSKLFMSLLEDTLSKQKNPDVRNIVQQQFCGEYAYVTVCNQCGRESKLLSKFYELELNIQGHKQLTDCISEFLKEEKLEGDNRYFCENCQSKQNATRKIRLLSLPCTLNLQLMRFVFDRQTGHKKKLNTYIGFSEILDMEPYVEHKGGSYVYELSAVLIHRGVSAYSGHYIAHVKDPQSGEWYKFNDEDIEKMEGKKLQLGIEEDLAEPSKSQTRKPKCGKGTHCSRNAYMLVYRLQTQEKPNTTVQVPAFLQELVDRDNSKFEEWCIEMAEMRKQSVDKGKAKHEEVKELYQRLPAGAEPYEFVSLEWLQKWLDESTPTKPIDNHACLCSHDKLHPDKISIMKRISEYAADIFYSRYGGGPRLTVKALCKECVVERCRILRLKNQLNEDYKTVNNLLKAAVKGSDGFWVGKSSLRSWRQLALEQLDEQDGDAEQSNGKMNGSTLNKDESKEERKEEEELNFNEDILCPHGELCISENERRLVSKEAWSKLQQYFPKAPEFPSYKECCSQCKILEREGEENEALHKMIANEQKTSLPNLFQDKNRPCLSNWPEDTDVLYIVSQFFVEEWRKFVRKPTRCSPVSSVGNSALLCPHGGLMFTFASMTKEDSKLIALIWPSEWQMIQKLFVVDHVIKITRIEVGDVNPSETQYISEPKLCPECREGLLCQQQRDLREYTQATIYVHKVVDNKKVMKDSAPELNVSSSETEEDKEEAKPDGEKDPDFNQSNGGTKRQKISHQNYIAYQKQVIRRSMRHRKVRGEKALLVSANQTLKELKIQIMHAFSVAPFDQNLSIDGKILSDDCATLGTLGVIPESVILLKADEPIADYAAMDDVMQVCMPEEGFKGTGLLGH
How it was run: as §1

USP5 = molecular target: T4, USP5 (UniProt P45974)
T4 sequence (whole entry): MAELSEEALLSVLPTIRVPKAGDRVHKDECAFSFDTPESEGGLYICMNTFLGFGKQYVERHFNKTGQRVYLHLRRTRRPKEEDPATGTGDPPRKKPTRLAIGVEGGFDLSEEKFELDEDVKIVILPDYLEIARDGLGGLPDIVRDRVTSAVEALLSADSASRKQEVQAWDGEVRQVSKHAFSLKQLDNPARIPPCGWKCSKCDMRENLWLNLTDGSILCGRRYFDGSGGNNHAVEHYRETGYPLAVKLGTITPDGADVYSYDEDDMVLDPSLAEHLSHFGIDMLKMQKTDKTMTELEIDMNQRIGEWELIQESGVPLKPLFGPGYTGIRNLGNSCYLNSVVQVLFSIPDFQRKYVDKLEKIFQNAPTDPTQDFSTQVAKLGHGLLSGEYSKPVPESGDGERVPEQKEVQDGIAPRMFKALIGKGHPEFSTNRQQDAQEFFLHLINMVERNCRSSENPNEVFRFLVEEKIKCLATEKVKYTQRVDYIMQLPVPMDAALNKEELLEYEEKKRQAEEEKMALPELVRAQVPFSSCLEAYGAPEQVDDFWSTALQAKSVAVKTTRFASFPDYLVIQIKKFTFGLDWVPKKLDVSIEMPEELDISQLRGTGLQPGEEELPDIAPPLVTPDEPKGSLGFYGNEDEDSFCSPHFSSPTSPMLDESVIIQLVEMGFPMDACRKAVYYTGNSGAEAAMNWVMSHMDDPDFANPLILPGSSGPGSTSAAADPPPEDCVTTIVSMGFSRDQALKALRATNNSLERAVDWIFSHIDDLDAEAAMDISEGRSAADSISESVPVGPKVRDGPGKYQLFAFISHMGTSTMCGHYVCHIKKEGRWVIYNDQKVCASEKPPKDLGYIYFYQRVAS
How it was run: as §1

USP54 = USP54 (UniProt Q70EL1)
Chain of USP54 (Q70EL1 whole entry): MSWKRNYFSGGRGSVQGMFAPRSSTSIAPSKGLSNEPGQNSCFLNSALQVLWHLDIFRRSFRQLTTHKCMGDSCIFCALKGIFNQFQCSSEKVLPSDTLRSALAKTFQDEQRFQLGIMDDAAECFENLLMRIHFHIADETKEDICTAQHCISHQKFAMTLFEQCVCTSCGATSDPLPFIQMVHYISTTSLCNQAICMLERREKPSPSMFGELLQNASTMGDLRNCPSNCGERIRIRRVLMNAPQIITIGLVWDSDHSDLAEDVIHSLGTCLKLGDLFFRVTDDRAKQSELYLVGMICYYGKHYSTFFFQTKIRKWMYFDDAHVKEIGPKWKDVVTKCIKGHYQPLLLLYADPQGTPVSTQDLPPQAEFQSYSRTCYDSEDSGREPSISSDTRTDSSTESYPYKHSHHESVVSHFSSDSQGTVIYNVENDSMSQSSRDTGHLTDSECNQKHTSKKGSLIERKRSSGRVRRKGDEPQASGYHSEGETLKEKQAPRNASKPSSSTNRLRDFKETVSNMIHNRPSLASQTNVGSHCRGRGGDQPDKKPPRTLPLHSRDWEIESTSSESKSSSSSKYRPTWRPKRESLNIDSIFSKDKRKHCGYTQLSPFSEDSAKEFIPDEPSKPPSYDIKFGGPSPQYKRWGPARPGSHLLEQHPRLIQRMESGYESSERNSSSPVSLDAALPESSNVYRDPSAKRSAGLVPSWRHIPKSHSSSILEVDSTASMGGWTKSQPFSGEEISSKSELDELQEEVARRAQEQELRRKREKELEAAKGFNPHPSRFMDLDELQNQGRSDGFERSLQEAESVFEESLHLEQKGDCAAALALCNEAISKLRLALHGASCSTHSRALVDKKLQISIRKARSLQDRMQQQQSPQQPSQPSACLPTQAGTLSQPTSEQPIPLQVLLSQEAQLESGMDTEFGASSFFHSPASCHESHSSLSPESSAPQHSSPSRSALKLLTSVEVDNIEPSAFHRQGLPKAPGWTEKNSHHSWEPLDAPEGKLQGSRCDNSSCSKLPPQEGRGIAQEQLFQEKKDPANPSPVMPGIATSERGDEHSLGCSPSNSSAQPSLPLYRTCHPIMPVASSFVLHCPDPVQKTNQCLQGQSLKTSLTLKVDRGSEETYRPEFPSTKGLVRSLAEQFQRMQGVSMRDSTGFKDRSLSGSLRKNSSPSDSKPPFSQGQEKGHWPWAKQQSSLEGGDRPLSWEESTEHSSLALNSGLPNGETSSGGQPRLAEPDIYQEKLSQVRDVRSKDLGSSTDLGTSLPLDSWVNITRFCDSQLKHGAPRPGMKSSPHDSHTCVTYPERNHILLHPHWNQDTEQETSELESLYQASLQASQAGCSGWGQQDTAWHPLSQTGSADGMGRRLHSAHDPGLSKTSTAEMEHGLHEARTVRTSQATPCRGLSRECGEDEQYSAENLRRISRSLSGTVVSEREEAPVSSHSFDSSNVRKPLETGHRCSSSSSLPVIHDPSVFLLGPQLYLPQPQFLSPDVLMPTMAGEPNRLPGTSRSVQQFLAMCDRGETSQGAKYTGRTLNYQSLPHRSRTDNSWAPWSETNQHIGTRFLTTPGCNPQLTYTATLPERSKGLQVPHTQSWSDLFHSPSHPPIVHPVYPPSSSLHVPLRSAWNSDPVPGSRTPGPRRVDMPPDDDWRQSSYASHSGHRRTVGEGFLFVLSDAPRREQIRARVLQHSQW
How it was run: as §1

USP7 = USP7 (UniProt Q93009)
Chain of USP7 (Q93009 whole entry, looked up): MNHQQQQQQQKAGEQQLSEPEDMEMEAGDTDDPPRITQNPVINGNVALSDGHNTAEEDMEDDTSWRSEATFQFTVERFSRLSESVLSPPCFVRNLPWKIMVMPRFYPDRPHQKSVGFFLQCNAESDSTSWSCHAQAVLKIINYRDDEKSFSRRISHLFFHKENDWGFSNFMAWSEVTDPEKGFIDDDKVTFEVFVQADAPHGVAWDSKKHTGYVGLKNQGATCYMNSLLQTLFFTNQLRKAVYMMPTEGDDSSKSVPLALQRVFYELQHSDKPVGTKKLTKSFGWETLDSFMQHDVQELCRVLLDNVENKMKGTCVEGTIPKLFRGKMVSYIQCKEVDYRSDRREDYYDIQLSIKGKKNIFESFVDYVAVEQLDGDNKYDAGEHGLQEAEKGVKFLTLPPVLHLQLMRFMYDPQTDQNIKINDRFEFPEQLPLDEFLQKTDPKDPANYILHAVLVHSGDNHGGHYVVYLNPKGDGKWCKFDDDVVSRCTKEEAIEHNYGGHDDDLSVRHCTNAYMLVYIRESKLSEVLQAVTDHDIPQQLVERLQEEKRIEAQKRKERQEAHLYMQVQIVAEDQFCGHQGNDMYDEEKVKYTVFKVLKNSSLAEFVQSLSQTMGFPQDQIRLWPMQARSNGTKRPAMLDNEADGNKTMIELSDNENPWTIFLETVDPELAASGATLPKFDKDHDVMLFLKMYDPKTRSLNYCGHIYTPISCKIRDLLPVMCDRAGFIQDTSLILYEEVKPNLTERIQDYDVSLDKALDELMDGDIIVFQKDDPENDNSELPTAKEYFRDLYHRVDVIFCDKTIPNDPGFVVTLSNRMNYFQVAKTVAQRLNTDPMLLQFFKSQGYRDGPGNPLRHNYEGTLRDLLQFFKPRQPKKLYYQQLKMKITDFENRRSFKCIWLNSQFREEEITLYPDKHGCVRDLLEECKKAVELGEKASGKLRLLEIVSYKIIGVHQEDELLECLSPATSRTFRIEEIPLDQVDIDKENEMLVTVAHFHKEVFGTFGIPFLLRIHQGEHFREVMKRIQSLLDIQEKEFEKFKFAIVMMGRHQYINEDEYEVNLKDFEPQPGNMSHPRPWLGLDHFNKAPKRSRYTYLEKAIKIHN
How it was run: as §1

USP8 = molecular target: T5, USP8 (UniProt P40818)
T5 sequence (whole entry): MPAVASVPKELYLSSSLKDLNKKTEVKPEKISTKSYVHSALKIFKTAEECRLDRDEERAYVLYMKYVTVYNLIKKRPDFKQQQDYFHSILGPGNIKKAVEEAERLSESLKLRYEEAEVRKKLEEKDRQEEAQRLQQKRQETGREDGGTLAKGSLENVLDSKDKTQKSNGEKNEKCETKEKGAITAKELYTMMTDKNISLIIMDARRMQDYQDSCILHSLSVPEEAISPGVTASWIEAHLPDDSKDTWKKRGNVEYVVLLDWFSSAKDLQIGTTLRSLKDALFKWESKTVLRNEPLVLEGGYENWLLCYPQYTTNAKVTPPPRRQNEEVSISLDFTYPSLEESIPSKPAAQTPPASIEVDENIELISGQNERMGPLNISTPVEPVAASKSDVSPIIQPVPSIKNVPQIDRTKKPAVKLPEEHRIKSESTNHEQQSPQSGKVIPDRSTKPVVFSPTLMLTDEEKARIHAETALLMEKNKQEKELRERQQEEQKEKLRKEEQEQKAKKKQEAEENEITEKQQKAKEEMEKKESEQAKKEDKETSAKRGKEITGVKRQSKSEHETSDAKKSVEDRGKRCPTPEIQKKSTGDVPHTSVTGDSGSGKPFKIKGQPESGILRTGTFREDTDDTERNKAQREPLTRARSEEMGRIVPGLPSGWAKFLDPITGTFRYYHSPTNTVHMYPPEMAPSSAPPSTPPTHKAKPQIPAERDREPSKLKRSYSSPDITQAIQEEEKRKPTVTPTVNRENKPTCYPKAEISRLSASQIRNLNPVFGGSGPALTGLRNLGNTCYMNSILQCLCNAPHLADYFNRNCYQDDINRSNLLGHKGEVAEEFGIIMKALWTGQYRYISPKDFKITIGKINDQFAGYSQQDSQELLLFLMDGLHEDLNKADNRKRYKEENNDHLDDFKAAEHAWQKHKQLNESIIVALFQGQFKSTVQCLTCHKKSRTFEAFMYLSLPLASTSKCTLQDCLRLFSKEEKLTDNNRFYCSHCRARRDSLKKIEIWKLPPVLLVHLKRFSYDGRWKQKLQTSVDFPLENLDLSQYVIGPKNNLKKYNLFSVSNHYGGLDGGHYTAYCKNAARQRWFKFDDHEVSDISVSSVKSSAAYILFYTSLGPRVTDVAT
How it was run: as §1

Measured: log2 ratio of Biotin-Ahx-Ub-VS probe labelling

O=C(CCl)NCc1cccc(F)c1
inactive: USP42 -0.105 | USP46 0.151 | USP47 -0.193 | USP48 -0.0573 | USP5 0.1 | USP54 0.396 | USP7 -0.069 | USP8 -0.0486
